Reference: PubChem BioAssay AID493030 (The Scripps Research Institute Molecular Screening Center, 2011)
About 1,500 (65%) of roughly 2,300 compounds were called active. The set was probably picked from earlier hits. The list is a sample of the results. A number with no mark means an inactive call.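 How the source made its calls: active means mean inhibition over three repeats above a set limit taken from the earlier primary screen (cut at about 30% in these data); inactive means the rest.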

These compounds were tested against Platelet-activating factor acetylhydrolase 2, cytoplasmic (Homo sapiens) (UniProt Q99487) (assay: PAFAH2 enzyme inhibitors, confirmation, biochemical, fluorescence polarization, human (AID 493030;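 further: inhibitor blocks binding of rhodamine activity probe so polarization falls; 0% = enzyme with DMSO and 100% = wells lacking PAFAH2 protein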)). Settings: recombinant PAFAH2, FP-rhodamine activity probe, at 3.39 µM, stronger effect = higher value.
`CCC(C)(C)c1ccc(Oc2ccc(NC(=O)COC(=O)C3=COCCO3)cc2)cc1` was tested, and the inhibition was 61.5% (active).
With `Cc1ccc(NC(=O)COC(=O)C2CC2)cc1S(=O)(=O)N1CCOCC1` the inhibition was 61.3% (active).
`Cc1ccc(S(=O)(=O)N(C)C)cc1NC(=O)COC(=O)/C=C/c1cccs1` was tested, and the inhibition was 51.7% (active).
`CCCCN1Cc2c(nc3cc(-c4ccccc4)[nH]n3c2=O)C1=O` showed an inhibition of 5.46%.
With `CC(C)(C)c1csc(NC2=NS(=O)(=O)c3ccccc32)n1` the inhibition was 29.4%.
With `O=c1oc(-c2ccccc2NS(=O)(=O)c2ccc(Cl)cc2)nc2ccccc12` the inhibition was 76.7% (active).
For `N#Cc1cccc(NC(=O)COC(=O)c2ccccc2C(=O)c2ccc(Cl)c([N+](=O)[O-])c2)c1`, the inhibition was 34.2% (active).
With `Cc1ccc(C(=O)OCC(=O)Nc2ccc(Cl)cn2)cc1S(=O)(=O)N1CCOCC1` the inhibition was 54.4% (active).
`O=C(O)c1ccccc1N=N/C(=N/Nc1cc(S(=O)(=O)O)ccc1O)c1ccccc1` gave an inhibition of 8.84%.
`Cc1cccc(/C=N/NC(=O)CNc2cccc3ccccc23)n1` was tested, and the inhibition was 30.5% (active).
For `O=C(COC(=O)c1ccccc1SCC(=O)NC1CCCCC1)NC1CCCCC1`, the inhibition was 73.7% (active).
`COc1ccccc1CNC(=O)COC(=O)c1sc(C)nc1C` gave an inhibition of 21%.
In the case of `C=CCOc1ccc(/C=C/C(=O)OCC(=O)NC(C)c2ccc(F)cc2)cc1` (centres undefined), the inhibition is reported as 32.5% (active).
Compound `O=[N+]([O-])c1ccc(C=Nc2ccc(Cl)cc2Cl)s1` has an inhibition of 7.11%.
`O=C(COC(=O)c1ccc2c(c1)OCCO2)NCc1ccccc1Cl` was tested, and the inhibition was 78.9% (active).
In the case of `CC(C)c1ccc(NC(=O)COC(=O)c2ccc(CN3CCCC3=O)cc2)cc1`, the inhibition is reported as 66.8% (active).
For `O=C(Cc1ccc(S(=O)(=O)N2CCOCC2)s1)NCCOc1ccccc1F`, the inhibition was 30.5% (active).
In the case of `CC(C)COC(=O)n1c(=O)oc2ccc(S(=O)(=O)N3CCCCC3)cc21`, the inhibition is reported as 69.2% (active).
Work on `O=C(COC(=O)c1ccccc1SCC(=O)N1CCCC1)Nc1ccccc1OC(F)F` yielded an inhibition of 25.9%.
In the case of `O=C(COC(=O)c1cccc(Cl)c1)NC1CCCCCCC1`, the inhibition is reported as 67.1% (active).
With `COc1ccc(/C=C/C(=O)OCC(=O)Nc2cccc(Oc3ccccc3)c2)c(OC)c1` the inhibition was 34.4% (active).
Compound `CCn1c(/C=N/NC(=O)c2ccc(OC)cc2)nc2ccccc21` has an inhibition of 6.41%.
`COc1ccccc1CNC(=O)COC(=O)c1cccs1` was tested, and the inhibition was 41.8% (active).
In the case of `C/C=C/C=C/C(=O)OCC(=O)Nc1ccc(Cl)cc1`, the inhibition is reported as 82.9% (active).
`Oc1c(Cl)cc(Cl)c(Cl)c1Cc1c(O)c(Cl)cc(Cl)c1Cl` was tested, and the inhibition was 23.1%.
`CCC(C)C(NC(=O)C1CCC(=O)N1C(=O)OCc1ccccc1)C(=O)NC(C(=O)N1CCCC1C(N)=O)C(C)CC` (centres undefined) was tested, and the inhibition was 40.4% (active).
With `O=C(OCc1nc2ccccc2[nH]1)C1CCCCC1` the inhibition was 51.7% (active).
With `COc1ccc(C(=O)OCC(=O)Nc2cccc(C(C)=O)c2)cc1OC` the inhibition was 79% (active).
`Cc1cc(NC(=O)COC(=O)/C=C/c2ccc(C)o2)no1` showed an inhibition of 14.1%.
